# PubChem BioAssay (EPA / NIEHS)
# Activity calls are given as the source filed them. How the source made its calls: active means hit-call score of the fitted dose curve at least 0.9, where 1 is the maximum; inactive means score below 0.9.
# Read-out: Tissue plasminogen activator (tPA), PLAT (gene 5327)
# Experiment: BSK_BE3C_tPA: BioMAP Diversity Plus: BE3C Assay for Tissue plasminogen activator (tPA) Biomarker Activity (AID 2283041);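 on outcome: tPA level quantified by ELISA one day after compound addition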
# Conditions: primary human bronchial epithelial cells; actives raise or lower the signal
# Method: BSK_BE3C is a cell-based, multiplexed-readout assay that uses bronchial epithelial cell, a human lung primary cell, with measurements taken at 24 hours after chemical dosing in a 96-well plate.BSK_BE3C_tPA is an assay component measured in the BSK_BE3C assay. It measures tPA antibody related to regulation of gene expression using ELISA technology.Data from the assay component BSK_BE3C_tPA was analyzed into 1 assay endpoint. This assay endpoint, BSK_BE3C_tPA, was analyzed with bidirectional fitting relative to DMSO as the negative control and baseline of activity. Using a type of binding reporter, gain or loss-of-signal activity can be used to understand changes in the signaling as they relate to the gene PLAT. Furthermore, this assay endpoint can be referred to as a primary readout, because this assay has produced multiple assay endpoints where this one serves a signaling function. To generalize the intended target to other relatable targets, this assay endpoint is annotated to the protease intended target family, where the subfamily is serine protease.
# The levels of cell surface (or secreted, indicated by the prefix "s") biomarker endpoints were measured by ELISA. Overt cytotoxicity to cells in confluent adherent cultures (all systems other than the BT system) was assessed by measuring total protein levels using sulforhodamine B (SRB) staining in parallel cultures at the time of biomarker measurements, indicated as SRB endpoints. For proliferation assays for adherent cell types, individual cell types are cultured at sub-confluence and relative cell numbers quantified by SRB staining at time points optimized for each system (48 h: 3C and CASM3C systems; 72 h: BT and HDF3CGF systems; 96 h: SAg system). SRB was performed by staining cells with 0.1% SRB after fixation with 10% TCA and reading wells at 560 nm.Viability and proliferation of PBMC (T cells) was quantified by Alamar Blue reduction for the SAg and BT systems. For PBMC viability (referred to as PBMC Cytotoxicity within the assay endpoint names), cells were plated (75,000/well in a 96-well plate) and then chemical samples added for 1 h before addition of activators, SEB and TSST-1 (20 ng/mL final concentration each). Cells were incubated for 90 h. Then, Alamar Blue (20 uL/well) (Invitrogen, Cat DAL1100) was added for 6 h, and the plates were read with a fluorescence microplate reader at 546/580 nm (excitation/emission). For PBMC proliferation, cells were plated and activated as above but incubated for only 16 h prior to addition of Alamar Blue. Plates were read after 6 h.
SMILES,outcome,AC50
c1ccc(C[n+]2cccc3ccccc32)cc1,inactive,
O=CCCCC=O,inactive,
CCCCCCCCN(C)CCCCCCCC,inactive,
O=C(OCCCCCCOC(=O)c1ccccc1)c1ccccc1,inactive,
CCCCCc1ccc(N)cc1,inactive,
Cc1oc2c(NC(=O)c3c(Cl)cccc3Cl)cccc2c1C(C)(C)O,,15.1 µM (active)
O=C(Nc1ccc(Cl)cc1)Nc1ccc(Cl)c(Cl)c1,,1.73 µM (active)
CC(O)CC(C)(C)O (stereo not given),inactive,
CCN(CC)C(=O)c1cc(S(=O)(=O)Cc2ccccc2)c(N2CCC(c3ccccc3)CC2)cc1N(CC)CCN(C)C,,6.65 µM (active)
COc1cc(C(=O)NC2CCN(C)CC2)ccc1Nc1ncc2c(n1)N(C1CCCC1)CC(F)(F)C(=O)N2C,,10.6 µM (active)
CC[C@H](NC(=O)c1cc(F)ccc1NS(=O)(=O)c1cccc2cccnc12)c1ccccc1,inactive,
Cc1cccc2ccccc12,inactive,
CCCC(=O)OCCC(C)C,inactive,
CCCCCCCCCCCC[N+](C)(C)C,,15 µM (active)
Clc1ccccc1C(c1ccccc1)(c1ccccc1)n1ccnc1,,5.41 µM (active)
CC(C)(C)c1cc(/C=C2\SC(N)=NC2=O)cc(C(C)(C)C)c1O,inactive,
CCCCCCCCCC(=O)O,inactive,
Cc1ncc(CO)c(CO)c1O,inactive,
CC1(C)NC(=O)N(c2ccc([N+](=O)[O-])c(C(F)(F)F)c2)C1=O,inactive,
CC(C)(O)c1ccc(CNC(=O)c2cccnc2Oc2ccc3nonc3c2)cc1,inactive,

SMILES,outcome,AC50
CCCCCCCCOc1ccc(C(=O)c2ccccc2)c(O)c1,inactive,
CCOC(=O)O[C@H](C)OC(=O)c1ccc2c(c1)cc(C(=O)NC1CCN(C(C)C)CC1)n2Cc1cc(-c2ccc(Cl)s2)on1,,9.95 µM (active)
CCO[Si](CCCNC(N)=O)(OCC)OCC,inactive,
CN1C(=O)N(c2ccccc2Br)Cc2cnc(Nc3ccc4c(c3)OCC(CO)O4)nc21 (stereo not given),,4.46 µM (active)
COc1cccc([C@H](O)C2CCN(CCc3ccc(F)cc3)CC2)c1OC,inactive,
CC[C@@H]1C[C@H](N(Cc2cc(C(F)(F)F)cc(C(F)(F)F)c2)C(C)=O)c2cc(C(F)(F)F)ccc2N1C(=O)OC(C)C,inactive,
COc1ccc2cc(S(=O)(=O)N[C@H](CC(=O)N[C@H](Cc3ccc(CN4[C@H](C)CCC[C@@H]4C)cc3)C(=O)N(C)C(C)C)c3ccc4c(c3)OCO4)ccc2c1,,7.92 µM (active)
OCCO,inactive,
O=C1c2ccccc2C(=O)N1CCc1noc(-c2ccc(CN3CCCCCC3)s2)n1,inactive,
c1ccc2n[nH]nc2c1,inactive,
CC/C(=C(/CC)c1ccc(O)cc1)c1ccc(O)cc1,,14.3 µM (active)
Cc1ccc(C(C)C)cc1,inactive,
C[C@]12CC[C@@H]3c4ccc(O)cc4CC[C@H]3[C@@H]1CC[C@H]2O,inactive,
CCCCCCCCCCCCO,,24.8 µM (active)
c1ccc2ccccc2c1,inactive,
O=C(O)Cn1c(=O)n(Cc2ccc(Br)cc2F)c(=O)c2ccc(Cl)cc21,,11.5 µM (active)
Oc1ccccc1,inactive,
O=C(O)c1ccccc1-n1cc(C(=O)O)c(=O)c2cc(Nc3c(F)cc(F)cc3Cl)c(Cl)cc21,inactive,
CCCCCCCCOC(=O)c1cc(O)c(O)c(O)c1,,24.9 µM (active)
CCCCCCCC[Si](OCC)(OCC)OCC,inactive,
